According to PubChem BioAssay (NCATS):
Values joined by “and” are separate entries in the source; they are usually repeats but may differ in a detail not shown here. Equal values may be shown once. Records with an inconclusive call do not appear. Active and inactive are the calls of the source. Calls come from the whole dose curve; as a rule, active = well fitted activation curve with a large enough effect; inconclusive = small, poorly fitted or top-dose-only effect; inactive = no such curve, though single readings can be large or run the other way.

target: Cellular tumor antigen p53 (Homo sapiens) (UniProt P04637); assay: Primary qHTS for small molecule compounds that upregulate eGFP-tagged delta133p53alpha (in N-terminal) cells. (AID 2060322); details: NCI-H358 eGFP-delta133p53alpha fluorescence, 24 h; activation: stronger effect = higher value; note: nearly all actives have a fitted effect of over 75% in size;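 for activation: series mostly up to about 56 µM; 0% = DMSO vehicle and 100% = reference activator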
Sequence (P04637 whole entry, looked up): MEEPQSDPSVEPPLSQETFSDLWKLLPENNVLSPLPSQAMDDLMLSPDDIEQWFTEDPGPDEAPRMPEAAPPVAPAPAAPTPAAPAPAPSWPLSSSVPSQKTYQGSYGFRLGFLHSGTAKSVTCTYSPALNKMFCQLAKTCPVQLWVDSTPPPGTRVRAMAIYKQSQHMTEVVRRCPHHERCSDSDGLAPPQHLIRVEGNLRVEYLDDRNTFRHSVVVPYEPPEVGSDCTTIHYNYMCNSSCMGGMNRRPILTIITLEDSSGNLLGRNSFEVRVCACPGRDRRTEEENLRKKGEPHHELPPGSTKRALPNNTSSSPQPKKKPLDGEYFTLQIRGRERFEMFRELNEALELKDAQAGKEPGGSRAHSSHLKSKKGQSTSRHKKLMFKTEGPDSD
How it was run: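 NCI-H358 cells pre-induced 24 h with 10 ng/ml doxycycline to express N-terminal eGFP-delta133p53alpha, then dosed 24 h at 37C without doxycycline; fixed, Hoechst-stained, GFP intensity by laser scanning cytometry, normalized to DMSO (0%) and 57.5 uM 5-azacytidine (100%).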
Potency is the fitted concentration of half-maximal effect.

Structure (SMILES)	activation	Potency
CC=C1NC(=O)[C@H]2CSSCCC=C[C@H](CC(=O)N[C@H](C(C)C)C(=O)N2)OC(=O)[C@H](C(C)C)NC1=O	27.9% (inactive)	–
Cc1cc(C)cc(OCC2CNC(=O)O2)c1 (stereo not given)	-11.9% (inactive)	–
CCOC(=O)c1ccc(O)cc1	-12.6% (inactive)	–
Nc1cccc2c1CN(C1CCC(=O)NC1=O)C2=O (stereo not given)	21.6% (inactive) and -10.9% (inactive)	–
CCCCCC1Nc2cc(C(F)(F)F)c(S(N)(=O)=O)cc2S(=O)(=O)N1 (stereo not given)	-4.18% (inactive)	–
CC(C)(C)NC[C@H](O)COc1cccc2c1CCCC2=O	8.47% (inactive)	–
CN(C)CCN1C(=O)c2ccccc2N(C)c2ccccc21	7.34% (inactive)	–
COC(=O)C1=C(C)NC(C)=C(C(=O)OCCc2ccc(N3CCN(C(c4ccccc4)c4ccccc4)CC3)cc2)C1c1cccc([N+](=O)[O-])c1 (stereo not given)	-15.9% (inactive)	–
C[C@@H]1C[C@H]2[C@@H]3CCC4=CC(=O)C=C[C@]4(C)[C@@]3(F)[C@@H](O)C[C@]2(C)[C@@]1(O)C(=O)COC(=O)c1ccncc1	-8.37% (inactive)	–
O=C(O)[C@@H](O)[C@H](O)[C@H](O)[C@@H](O)C(=O)O	-1.67% (inactive)	–
CC(C)COC(=O)c1ccc(N)cc1	2.82% (inactive)	–
CCN(CC)CCNC(=O)COc1ccc(Cl)cc1	19.2% (inactive)	–
NC(N)=Nc1nc(CSCCC(N)=NS(N)(=O)=O)cs1	11% (inactive)	–
CCS(=O)(=O)CCn1c([N+](=O)[O-])cnc1C	–	17.4 µM (active)
O=C(CCCCC(=O)Nc1c(I)cc(I)c(C(=O)O)c1I)Nc1c(I)cc(I)c(C(=O)O)c1I	2.82% (inactive)	–
